Hit rate of the full screen: of about 53,000 sequences, about 3,700 (7%) were called active.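 How the source made its calls: active means gene knockdowns whose robust z-score for IL-1 alpha signal is at least 2 or at most -2, so actives lie on both sides; inactive means the rest.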 Shown is part of a subset that was picked to be rich in actives.

A short description of this assay: Components of the Cytosolic LPS Sensing Pathway: Gene Identification via Genome-wide siRNA Screen.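 Further: robust z of the log signal after scaling to non-targeting control siRNA wells of the plate.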 To be noted: RAW264.7 macrophages, IL-1a HTRF, actives lie on both sides, screened at 100 nM (by protocol), cells primed 5 h with Pam3CSK4 first. The procedure, abridged: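 Mouse macrophage line RAW264.7 is transfected with siRNA (100 nM final), grown 48h, primed with TLR ligand Pam3CSK4 5 h and given intracellular LipidA 24 h. IL-1a in supernatant is read by HTRF and viability by luminescence.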
For the sequence GGCCAUUGUUGAAAUGUACTT against Myh14, the z-score is 0.175 (inactive).

Consider GCAGUGUCGCAUUACAUCGTT against Sec16a, for which the z-score is 3.45 (active).

For CUUAGCUACUUCAAGGUCATT against Spink8, the z-score is 0.628 (inactive).

Turning to GUGCAUUGUCUUUUGUAGATT against Olfr1095, the z-score is -0.753 (inactive).

In the case of CCAAGGCCAUCUCAUUUUCTT against Olfr749, the z-score is 0.511 (inactive).

Consider GGACCUUUUGUCUAUAAUGTT against Arl4c, for which the z-score was 0.759 (inactive).

As to CCUGAACUAUAGAUGGAUUTT against Manba, the z-score is 3.37 (active).

As to GGCUGAAAAGAAAAACAGATT against Rgs5, the z-score is -0.378 (inactive).

For the sequence GGUGAAGAGCUUCUUGAUCTT against Zfyve27, the z-score is -0.362 (inactive).

For GGAACACCAUGAAGAAGACTT against Gabarap, the z-score is -0.147 (inactive).

With GGUGGAGAAGAAAUCUAAGTT against Eif4g1, the z-score is -0.344 (inactive).

Take GGUCACCAGUACCUAUGGATT against Bricd5: the z-score is -2.17 (active).

As to GGCCUAAUGAAUUUGGUCATT against Ubxn7, the z-score was 0.93 (inactive).

GGACAACAUAUUCUGAUAATT against Stmnd1: the z-score is 1.68 (inactive).

Regarding GGCCAGCUCUCUUUUGCUATT against Cflar, the z-score was 2.5 (active).

With GGAUCAAAUUCUACCUUAGTT against Tbc1d5, the z-score is -0.595 (inactive).

For the sequence CCCAUCAGACUUUGACCGUTT against Lbh, the z-score was -1.45 (inactive).

On to CCAAUUACGAGACUCUCAUTT against Zfp786, for which the z-score is -0.00661 (inactive).

Regarding GGAAUUCCCAAAACUACUGTT against Tbck, the z-score was -1.28 (inactive).

Take CCUCUGAGUGGAACACCUATT against Sfr1: the z-score is -3.54 (active).

For the sequence CGCCCUUGGAGGUUAAUCATT against Nsg2, the z-score is 0.26 (inactive).

For the sequence GGCAAUCUCCUUUAAUUGATT against Zfp329, the z-score is 0.237 (inactive).

With CCCAAUGACAAUAAAGACCTT against Mmp25, the z-score is -0.936 (inactive).

As to GCACGUCAGAAUCUCCAGATT against Pln, the z-score is -0.669 (inactive).

Turning to GGGAUUUAAAAGGAAAUGUTT against Gbp7, the z-score is -1.05 (inactive).

With GGUCGUGUACAAGUACAUATT against Mrps24, the z-score is 2.24 (active).

Take GGAAAGCAAAAAGUUUCAGTT against Fam118b: the z-score is -1.14 (inactive).

Turning to GGCCUGAAAAGACUGAUAATT against Vmn2r26, the z-score is 1.18 (inactive).

GCUGAAGCAUACAUUUGUGTT against Tas2r137: the z-score is -0.226 (inactive).

As to GCAGGAUUUUCACCAACAGTT against Gh, the z-score is -0.215 (inactive).

On to GGGCACCUAUUCAGAUACCTT against Map2, for which the z-score was 0.685 (inactive).

Consider GGCAUUGAGAUGCUGGAAATT against Trappc4, for which the z-score is 2.46 (active).

As for GGUGGAGAAGAGUUUCUGCTT against Gpr132, the z-score was 0.375 (inactive).

Take GGUGACAGUUGUUCACAAATT against 4933405O20Rik: the z-score was -1.4 (inactive).

As for CUCUAUCUCAUUGCAGUCCTT against Olfr671, the z-score is -0.0809 (inactive).

In the case of GGAGAACAUUCAGGUGACATT against Pdgfd, the z-score was -0.625 (inactive).

On to GGAAACCUACCAAGAAACGTT against Fam234a, for which the z-score is -0.293 (inactive).

On to GGAGCUGUCAUUUAAGAAATT against Sorbs2, for which the z-score was 2.42 (active).

Take CCUGUAGGGCUUUUUGAAATT against Mex3a: the z-score is 0.843 (inactive).

GGUUGUCAUUCUUAUCCUUTT against Mageb1: the z-score is 0.57 (inactive).

Consider CGAAUCCUUAGUUGAAGAATT against Fastkd1, for which the z-score was 1.18 (inactive).

On to UGAAGGCAAAUCACUCUUUTT against Olfr181, for which the z-score is -0.042 (inactive).

Turning to GCUACUUAAGGGUUUGGAUTT against Pcdhb3, the z-score is 4.67 (active).

On to “GGGAGAUUCAUUUUCCCAGTT against Rnf43”, for which the z-score was 0.0663 (inactive).

GCCUAAACUACCCUUAUAGTT against Ocln: the z-score is 3.4 (active).

Take CCUCUCAACCACUGACUGATT against Gpatch4: the z-score is 0.836 (inactive).

Consider CCUUCAGUGCUGUAGUGUATT against Rasl10b, for which the z-score is 0.37 (inactive).

Consider GGACAACUCAAUUCUAAAATT against 4921522P10Rik, for which the z-score is -1.22 (inactive).

As to GGCUAUGAUGAUUAUAAUGTT against Hnrnph1, the z-score is 0.724 (inactive).

Take CGCCAAUGUGAUUAAACUATT against Mak: the z-score was 2.01 (active).

GGAAAGAGCCAUCCUUUGATT against Gnmt: the z-score is -0.186 (inactive).

As for GGGACAGUUGACUUUUUAUTT against Cntn4, the z-score was 0.147 (inactive).

Regarding GGUUGCAUUGUAGGGUUGGTT against Olfr129, the z-score is 0.221 (inactive).

As for GGAAGUCCAUCAGCUUUAUTT against Wdr78, the z-score is 2.29 (active).

CGAGAAAAUGGAUUCUACCTT against Atp10d: the z-score was 0.314 (inactive).

For the sequence CCAGACCAUUAACUUGAUUTT against Lsm8, the z-score was -0.739 (inactive).

For GGCAUUGGUUCCUACAAGATT against Gm773, the z-score was -0.118 (inactive).

For the sequence CCCAAUAACAUCUUAAGAUTT against Lyn, the z-score was -0.254 (inactive).

GCCAUCACAAUUCUAAUCCTT against Vmn2r123: the z-score was -1.54 (inactive).

Take GGAAGUACAAACUACUAGUTT against Mcmbp: the z-score is -0.393 (inactive).

Consider GCUGGGUCAAACAUGACGUTT against Klhl17, for which the z-score is 0.452 (inactive).

As to GGUAAUCAGUAGUGACUUATT against Mkln1, the z-score is 0.229 (inactive).

Take GGUAGAUAACCUGAUUUAUTT against Slc7a6: the z-score was 2.22 (active).

As to GCAGAUAAUUUUAACCCUCTT against Inpp5b, the z-score was 0.641 (inactive).

CCAGCUUUCAUUAACUUUATT against Ppp1r10: the z-score is -0.571 (inactive).

Take CCAAACGAAGGAAGCUGACTT against Taf6l: the z-score is -2.09 (active).

For the sequence GGAACUUGGUAUUUAGAUCTT against Rhot2, the z-score is 0.295 (inactive).

In the case of GGUUAUCAAGAUUGCAUGUTT against Olfr853, the z-score is -0.646 (inactive).

With GGUAUAGUAGUGGAAGAUUTT against Uso1, the z-score is 0.341 (inactive).

GGAGGUGCGCUUCUUUAACTT against Chst5: the z-score is 0.24 (inactive).

For the sequence CCAAACCAGUGGAGUCCAUTT against Slc7a14, the z-score was -2.26 (active).

On to GCAAGGACUCUCAUGGUUGTT against Zfand1, for which the z-score is -0.0357 (inactive).

Turning to “GGUCUUCAGCACCUUUGAATT against Ccl2”, the z-score is -0.903 (inactive).

Take GGAGAUCUUCAAUAUGUUATT against Supt6: the z-score is -2.25 (active).

In the case of GGCCUACCCAAUUCUUAACTT against Ces1g, the z-score was -0.0881 (inactive).

GGCUAGAAAGGGUCUCAAATT against Cyp3a25: the z-score is -1.48 (inactive).

As for GGAUAAACGGACAGGCCCATT against Socs2, the z-score is 0.282 (inactive).

For the sequence GGUCAACUCCUUUAUGAGCTT against Apoa4, the z-score was -0.238 (inactive).

Regarding GCUAAAAACAACUAGGAAATT against Wdr60, the z-score was 0.391 (inactive).

In the case of CGUUUUUCUCUAACUUACATT against Ldlrad3, the z-score is 2.6 (active).

Take GCCCACCUAAACCAACAGUTT against Dap: the z-score was 0.989 (inactive).

As for GCACGGUCAAGUUUUGAUUTT against Prkaa2, the z-score is -0.792 (inactive).

Take GGCAGAGCCAGGAUGUCUUTT against Msmb: the z-score is -1.2 (inactive).

GGAGGAAGAGGAGAAUCUATT against Supt6: the z-score was -2.57 (active).

With GGGUUCUGCAUGUUGAUUCTT against Chm, the z-score is -0.853 (inactive).

As to CCUAUCUCCCUGUUCGAUATT against Rab36, the z-score is -1.01 (inactive).

In the case of GGUGGACUCUGUUUAAAAATT against Mtnr1a, the z-score was 0.971 (inactive).

In the case of GGCGAAAUGGUAAACCGAGTT against Adgrg2, the z-score is 0.0183 (inactive).

On to GCACCUUUGAGUGCAACAUTT against Rnf185, for which the z-score is -2.37 (active).

On to GGGACACUUUCACUUGUUCTT against Rmnd5a, for which the z-score was 0.159 (inactive).

Take GCAUUGGACUCAUAAUUUUTT against Aadat: the z-score was 0.0399 (inactive).

For GCGGUUCGCUGUUUGUUUCTT against Zbtb11os1, the z-score is 2.54 (active).

As to GGGACAAAAGCAAUCAAACTT against H2-M11, the z-score was 2.06 (active).

As for GCGAUACCGUGCCAUGUUUTT against Dohh, the z-score was -1.21 (inactive).

For the sequence GGAAAGAUUUAUUUUGACGTT against Vnn3, the z-score is 0.286 (inactive).

In the case of GGUGGAAGCACUCAAUAAGTT against Pik3cb, the z-score was -1.24 (inactive).

For GCCCUUAAUUGAACAAAUATT against Otud7b, the z-score was 0.0529 (inactive).

Regarding GCCAUUGCUAUCCAUCGUGTT against Ddx39b, the z-score was -2.57 (active).

In the case of GGGUCCUCUUUAAAAGGCUTT against Smc6, the z-score is -1.1 (inactive).

With GCGGAUCUGCUUUUUGCACTT against Ttc14, the z-score is -0.105 (inactive).

With GCCUAAAAAAUCUCUGUGATT against Zswim3, the z-score was -2.77 (active).

As for GGUUACAGAGAGACAUCAUTT against Cdk5rap2, the z-score was 0.942 (inactive).

For GGGACCGUCUUAAACAUCUTT against Rsl1d1, the z-score is 2.92 (active).

As for GGAAAAAUGACUGAUCUCUTT against Unc5c, the z-score is -0.0354 (inactive).

With GGGUGAUCGCACGAUUGAGTT against Casq2, the z-score was 0.364 (inactive).

For the sequence GGGUUUCACCCAAAGCCUUTT against Zfp354c, the z-score is -1.41 (inactive).

For the sequence GGAAAUAAACCACCUCUUCTT against Olfr437, the z-score was 2.36 (active).

With GGACUGAUUGUUUUAUGCUTT against Gdap10, the z-score was -1.06 (inactive).

The values above are taken from PubChem BioAssay AID1508600 (Functional Genomics Laboratory (NCATS/FGL), 2020).
